Shiga inhibitor – A qHTS for Small Molecule Inhibitors of Shiga Toxin; Vero cells, Shiga toxin protein synthesis inhibition reporter; inhibition, % at 38.7 µM; actives 9.2% (n = 290,000); AID 2315, 2010; in the data active = inhibition mostly above about 28%, no sharp cut-off; inactive = mostly below about 43%; note: 0% is about no effect
CHX counter – Cycloheximide Counterscreen for Small Molecule Inhibitors of Shiga Toxin; cell reporter, cycloheximide protein synthesis inhibition counterscreen; max response, %; actives 12% (n = 300,000); AID 2314, 2010; in the data active = max response mostly above about 13%, no sharp cut-off; inactive = mostly below about 14%; note: read at 38.3 µM for the half of the compounds with a filed dose; 0% is about no effect
LASV entry inh – qHTS for Inhibitors of binding or entry into cells for Lassa Virus. Lassa virus pseudotype entry inhibition, cell reporter. Potency, µM (titrated, usually from 37.9 µM), for the others: at the highest dose activity change, negative = inhibition, usual class: inhibitors. actives 1.2% (n = 300,000); calls by dose curve; tested in HEK293 cells; note: potency is the fitted concentration of half-maximal effect; % is set by controls: 0 for no effect and ±100 for the full control effect; nearly all actives have a fitted effect of over 50% in size
Marburg entry inh – qHTS for inhibitors of binding or entry into cells for Marburg Virus; Marburg virus pseudotyped entry inhibition, cell reporter; Potency, µM (doses to about 37.8 µM), inactives show top-dose activity change, negative = inhibition, hits mostly inhibitors; actives 1.8% (n = 300,000); AID 540276, 2011; calls by dose curve; tested in HEK293 cells; note: potency is the fitted concentration of half-maximal effect; % is set by controls: 0 for no effect and ±100 for the full control effect
FMDV inh – High Throughput Screening for Foot and Mouth Disease Virus Antivirals | FMDV antiviral cell-based qHTS | Potency, µM (top dose mostly 57.9 µM), for the others: top-dose activity change, negative = inhibition, most hits filed as inhibitors | actives 1.2% (n = 410,000); calls by dose curve; tested in HEK293T cells; note: read-out not given here; potency is the fitted concentration of half-maximal effect; % is set by controls: 0 for no effect and ±100 for the full control effect; nearly all actives have a fitted effect of over 45% in size
HCV inhibitor – qHTS Assay for Inhibitors of Hepatitis C Virus (HCV); actives 3.4% (n = 340,000); Potency, µM (highest dose often 41.8 µM), inactives show at the highest dose activity change, negative = inhibition, hits mostly inhibitors; Huh7.5.1 HCVcc-Cre infection, luciferase reporter, 44 h; active = well fitted inhibition curve with a large enough effect; inconclusive = small, poorly fitted or top-dose-only effect, or another doubt; inactive = no such curve, though single readings can be large or run the other way; note: potency is the fitted concentration of half-maximal effect; % is set by controls: 0 for no effect and ±100 for the full control effect
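After 44 h co-culture of compound, cells and HCVcc-Cre (~0.5 moi), substrate is added for 15 min at room temperature and luciferase measured over 15 sec. Cells were seeded at 1,000/well and pre-cultured 4 h.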
* marks the source's active call; other numbers are inactive results; ? = inconclusive; / = no result shown; [ ] = dose if it differs, or a comment. Hits are enriched below; roughly 13% of the tested compounds scored in any of these assays.

SMILES	Shiga inhibitor	CHX counter	LASV entry inh	Marburg entry inh	FMDV inh	HCV inhibitor
NC1=NC(=Nc2ccc(Br)cc2)c2ccccc21	62*	26*	?	7.1µM*	4%	?
CCN1C(=O)/C(=C/c2nc3ccccc3c(=O)n2-c2ccc(C)cc2)c2ccccc21	10	16	-19%	?	?	-10%
Clc1ccc(-c2csc(=Nc3cccnc3)n2CCCn2ccnc2)cc1Cl	-13	-7	?	?	32µM*	11µM*
O=C1c2ccccc2-c2onc3c(Oc4ccccc4)cc(O)c1c23	27	22*	/	-5%	/	6%
CCOC(=O)c1c(CSC(=N)N)n(-c2ccc(Br)cc2)c2cc(Br)c(OC(C)=O)cc12	-22	-7	?	13µM*	-18%	?
Cc1ccsc1/C=N/NC(=O)c1nnn(-c2nonc2N)c1-c1ccc2c(c1)OCO2	-5	-3	-8%[46.1 µM]	8%[46.1 µM]	8%	7%
CC1CCCC(NC(=O)CCNC(=O)c2ccc(Cl)cc2)C1C (stereo unspecified)	/	/	0%	1%	7%	12%
COc1cc(/C=N/NC(=O)COc2ccc(Cl)cc2)ccc1OS(=O)(=O)c1ccc(C)cc1	-19	-4	?	?	-25%	11µM*
COc1ccc(COC(=O)N/C=C/c2ccco2)cc1	20	-2	1.2µM*	2%[46.1 µM]	10%	4%
O=[N+]([O-])c1ccc(C2CC(c3ccccc3)=Nc3ccccc3S2)cc1 (stereo unspecified)	67*	57*	/	/	-28%	-17%
Cc1cccc(OCC(=O)N2CCCc3ccccc32)c1	2	5	22%[46.1 µM]	-18%[46.1 µM]	-9%	0%
COc1cc(/C=N/N2C(=O)CSC2=S)ccc1O	-8	9	14%	11%	0%	13%
O=C(NC(C(=O)c1ccccc1)N1CCCCCC1)c1ccco1 (stereo unspecified)	-9	-4	12%	?	13%	-2%
Cn1c(=O)n(C)c2cc(N3CCCCC3)c(NC(=O)c3cccc(Cl)c3)cc21	-4	-2	23%[46.1 µM]	23%[46.1 µM]	-22%	?
COc1cccc(NC(=O)COC(=O)c2nc3nccc(C)n3n2)c1	22	13*	5%	-3%	2%	19%
O=C(CSc1ccc(-c2cccs2)nn1)N1CCCCCC1	44*	20*	-11%	13%	22%	-1%
S=C(NCCC(c1ccccc1)c1ccccc1)Nc1cccc(Cl)c1	1	0	-28%	-4%	34%	?
CC(C1CC1)N(C(=O)c1ccccc1[N+](=O)[O-])c1ccccc1 (stereo unspecified)	25	6	2%[46.1 µM]	-21%[46.1 µM]	-18%	-14%
CCCSc1nc(-n2ncc(C#N)c2N)c2c3c(sc2n1)CCC(C)C3 (stereo unspecified)	3	-3	2%	?	-19%	14µM*
COc1ccc(C(=O)NC(=S)NNC(=O)c2ccc(C)cc2)cc1	/	/	/	/	-4%	?
Cc1ccc(NC(=O)CNCc2cccs2)c(Br)c1	67*	35*	/	/	51%	-17%
COc1ccc(/C=C2\CN(Cc3ccccc3)C/C(=C\c3ccc(OC)cc3OC)C2=O)c(OC)c1	-7	-1	?	?	-27%	?
O=C(NC(=S)Nc1ccc(CN2CCOCC2)cc1)c1cccc(F)c1	25	22*	?	?	4%	0%
Cc1ccc(N(CC(=O)Nc2ccc(-c3nc4ccc(C)cc4s3)cc2)S(C)(=O)=O)cc1	117*	58*	-10%	?	19%	-8%
O=C(Nc1ccccc1F)C(=O)c1cn(CC(=O)N2CCCCC2)c2ccccc12	54*	33*	-2%	19%[46.1 µM]	18%	-22%
SMILES	Shiga inhibitor	CHX counter	LASV entry inh	Marburg entry inh	FMDV inh	HCV inhibitor
Cc1cc(C)n(-c2ccc(C(=O)N3CCN(S(=O)(=O)c4cccc(Br)c4)CC3)cc2)n1	/	/	/	/	?	7.9µM*
O=S(=O)(Cc1ccc(Cl)cc1)N1CCN(Cc2ccccc2)CC1	5	-4	9%	-6%	-19%	19%
CCN1C(=O)/C(=C/N2CCc3ccccc3C2)SC1=S	31	16*	5%	28%[46.1 µM]	0%	?
CCn1c(=NC(=O)c2ccc(S(=O)(=O)N3CCOCC3)cc2)sc2cccc(OC)c21	-8	-3	?	?	?	10µM*
COc1ccc(N2CCN(C(=O)C3CCN(S(=O)(=O)c4ccc5c(c4)oc(=O)n5C)CC3)CC2)cc1	9	5	/	/	?	2%
c1cc2c(cc1NC1CCCCCC1)OCO2	11	16*	14%	-2%	21%	18%
Cc1ccccc1N1C(=O)CC(Sc2nnc(-c3ccccc3)o2)C1=O (stereo unspecified)	10	19*	17%	9%	-26%	?
CC(C)C(=O)NC(=S)NCC(=O)c1ccccc1	26	29*	16%	-1%	23%	1%
Cc1cc(N2CCCC2=O)cc(C)c1CN1C(=O)c2ccccc2C1=O	15	27*	12%	5%	/	?
O=C(CSc1nnc(CNc2ccc(F)cc2)o1)c1ccccc1	32	21*	8%	15%[46.1 µM]	-9%	0%
Cc1c(CC(=O)NCC(=O)NCC(=O)O)c(=O)oc2cc3c(cc12)CCC(C)(C)O3	12	-2	/	/	-11%	8%
COc1ccc(CN(CC(O)COCc2ccccc2)S(=O)(=O)c2ccccc2Br)cc1OC (stereo unspecified)	/	/	/	/	-8%	11µM*
NC(=O)CCCn1c(C(=O)c2ccc(Cl)cc2)c2ccc(C(F)(F)F)cc2[n+]1[O-]	/	/	/	/	-14%	20%
CCn1c(=NC(=O)c2ccc(N3C(=O)CCC3=O)cc2)sc2c(OC)ccc(OC)c21	-10	-9	/	4%	?	14µM*
C=CCN1C(=O)[C@@]2(CC(C)=CC[C@@H](C)O2)c2c(Br)cccc21	/	/	/	3%[14.2 µM]	/	/
CSC1=NNC(c2ccc(C(C)(C)C)cc2)=NN1	96*	33*	/	/	59%	4%
NC(=Nc1ccccc1)Nc1ccccc1	-11	-2	/	/	-5%	?
COc1ccc(CCNC(=O)C(=O)NCC2OCCN2S(=O)(=O)c2ccc3c(c2)OCCO3)cc1 (stereo unspecified)	11	34*	?	?	-15%	?
O=C(CN1C(=O)NC(Cc2c[nH]c3ccccc23)C1=O)NCC(F)(F)F (stereo unspecified)	-15	-9	/	/	-19%	20%
COc1ccc2c(ccc[n+]2CC(=O)c2ccccc2)c1	7	0	/	/	-7%	13%
COc1cc(C(=O)COC(=O)c2c(C)noc2C)cc(OC)c1OC	/	/	/	/	-2%	-25%
CCc1ccc(CNC(=O)CN(c2ccc(C)cc2)S(=O)(=O)N(C)C)cc1	/	/	?	-2%[46.1 µM]	1%	/
Cc1ncc(/C=C2\C(=O)Nc3ccccc32)[nH]1	40*	26*	?	17%	-24%	21%
CN(C)S(=O)(=O)c1cc(NC(=O)c2cc(=O)[nH]c3ccccc23)ccc1Cl	7	1	/	/	/	/
O=C(CCc1nnc(-c2ccc(-c3ccccc3)cc2)o1)NCCc1ccccn1	59	18*	?	?	-16%	5%
CN(C(=O)C1CCOC1)c1nnc(-c2ccncc2)s1 (stereo unspecified)	-15	-2	18%	?	27%	5%
